Test results as given in PubChem BioAssay AID651899 (Broad Institute, 2012).
Results with a measured potency or affinity are listed apart. The source made the active and inactive calls. The rule behind the calls is not given here.

Test: cytotoxicity in HEK293 cells, dose response, cytotoxicity control, cell-based, plate reader, cherry-pick (AID 651899);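 note: cells exposed to compound for 48 hours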
Settings: series mostly up to 26 µM; activity change, negative = cytotoxicity: at the top concentration

| Structure (SMILES) | activity change, negative = cytotoxicity |
| --- | --- |
| O=c1[nH]c(N2CCN(Cc3ccc4c(c3)OCO4)CC2)nc2c1CCC2 | -2.79% (inactive) |
| COc1cc2c3cc1Oc1cc(ccc1O)C[C@@H]1c4c(cc(OC)c(O)c4Oc4cccc(c4)C[C@@H]3N(C)CC2)CC[N+]1(C)C | 4.48% (inactive) |
| O=[N+]([O-])c1ccc(C[n+]2c(-c3ccccc3)cc(-c3ccccc3)cc2-c2ccccc2)cc1 | 29.9% (inactive) |
| COc1ccc2c(c1)c(C(=O)CN1CCC3(CC1)OCCO3)c(C)n2Cc1ccccc1 | -14% (inactive) |
| CCc1nc2ccc(Br)cc2c(=O)n1-c1ccccc1C(F)(F)F | -8.64% (inactive) |
| Cc1nc2nc(SCC(=O)N3CCC4(CC3)OCCO4)nn2c(C)c1Cc1ccccc1 | 5.47% (inactive) |
| CC(=O)N1CCN(c2ccc([N+](=O)[O-])cc2C=C2C(=O)NC(=O)NC2=O)CC1 | -7.17% (inactive) |
